{"source": "PubChem BioAssay (Tox21)", "note": "Inconclusive results are not listed. Entries that show only a call come without a potency. Calls of active or inactive are those of the source. Calls come from the whole dose curve; as a rule, active = well fitted cell-killing curve with a large enough effect in the repeat runs; inconclusive = weak or mixed curves, or effect the other way; inactive = no such curve, though single readings can be large or run the other way. Potency is the fitted concentration of half-maximal effect."}
{"assay": "qHTS assay to identify small molecule agonists of the estrogen receptor alpha (ER-alpha) signaling pathway in the presence of an antagonist - cell viability counter screen (AID 1259386); note: nearly all actives have a fitted effect of over 30% in size", "details": "VM7Luc4E2 viability, CellTiter-Fluor fluorescence, 22 h; series mostly up to 92.4 µM", "outline": "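Read-out: CellTiter-Fluor fluorescence after 1hr reagent incubation, measured in the same wells as the luciferase readout. VM7Luc4E2 cells were exposed to 15 compound concentrations with 10.0nM ICI-182,780 for 22hr at 37C.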"}
{"smiles": "Cc1cc(C)c(/C=C2\\C(=O)Nc3ccccc32)[nH]1", "Potency": "7.5 µM (active)"}
{"smiles": "CCCCC(CC)CN1CN(CC(CC)CCCC)CC(C)(N)C1", "note": "(centres undefined)", "Potency": "inactive"}
{"smiles": "Cc1cc(=O)oc2cc(O)cc(O)c12", "Potency": "inactive"}
{"smiles": "NC(=S)NC(N)=S", "Potency": "inactive"}
{"smiles": "CC(=O)OCC=C(C)C", "Potency": "inactive"}
{"smiles": "O=C(/C=C/c1ccccc1)OC/C=C/c1ccccc1", "Potency": "inactive"}
{"smiles": "Cc1c2ccccc2c(C)c2c1ccc1ccccc12", "Potency": "inactive"}
{"smiles": "CCCCCCCC/C=C\\CCCCCCCCN", "Potency": "inactive"}
{"smiles": "CC(C)=CCNc1ncnc2c1ncn2[C@@H]1O[C@H](CO)[C@@H](O)[C@H]1O", "Potency": "inactive"}
{"smiles": "CN(C)CCN1CCN(c2cccc(Cl)c2)C1=O", "Potency": "inactive"}
{"smiles": "CCCCCCCCCCOC(=O)c1ccccc1C(=O)OCCCCCCCC", "Potency": "inactive"}
{"smiles": "CC(C)OC(=O)C(O)(CC(=O)O)CC(=O)O", "Potency": "inactive"}
{"smiles": "O=S(=O)(O)c1ccc(Nc2nc(Nc3ccc(/C=C/c4ccc(Nc5nc(Nc6ccc(S(=O)(=O)O)cc6)nc(N(CCO)CCO)n5)cc4S(=O)(=O)O)c(S(=O)(=O)O)c3)nc(N(CCO)CCO)n2)cc1", "Potency": "inactive"}
{"smiles": "CCOC(=O)NNc1ccc(N(CC)CC(C)O)nn1", "note": "(centres undefined)", "Potency": "inactive"}
{"smiles": "CC1(C)[C@@H](O)CC[C@]2(C)[C@H]3C(=O)C=C4[C@@H]5C[C@@](C)(C(=O)O)CC[C@]5(C)CC[C@@]4(C)[C@]3(C)CC[C@@H]12", "Potency": "inactive"}
{"smiles": "O=C(O)Cc1ccccc1Nc1c(Cl)cccc1Cl", "Potency": "inactive"}
{"smiles": "c1ccsc1", "Potency": "inactive"}
{"smiles": "NC(=O)c1cccc([N+](=O)[O-])c1", "Potency": "inactive"}
{"smiles": "CCc1cccc(CC)c1NC(=O)CN(CC(=O)O)CC(=O)O", "Potency": "inactive"}
{"smiles": "OC[C@H]1O[C@H](O[C@H]2O[C@H](CO)[C@@H](O)[C@H](O)[C@H]2O)[C@H](O)[C@@H](O)[C@@H]1O", "Potency": "inactive"}
{"smiles": "CC(CO)Oc1ccccc1", "note": "(centres undefined)", "Potency": "inactive"}
{"smiles": "COc1c(C)c2c(c(O)c1C/C=C(\\C)CCC(=O)OCCN1CCOCC1)C(=O)OC2", "Potency": "inactive"}
{"smiles": "CCCc1ccc(OCC(=O)N2CCN(C(=O)COc3ccc(CCC)cc3OC)CC2)c(OC)c1", "Potency": "inactive"}
{"smiles": "ClCCl", "Potency": "inactive"}
{"smiles": "CCCCCCOC(=O)C(C)CC", "note": "(centres undefined)", "Potency": "inactive"}
{"smiles": "Cc1c(N)cccc1C(F)(F)F", "Potency": "inactive"}
{"smiles": "COC(=O)Nc1nc2ccc(C(=O)c3ccccc3)cc2[nH]1", "Potency": "inactive"}
{"smiles": "CCOc1ccc2ccccc2c1C(=O)N[C@@H]1C(=O)N2[C@@H]1SC(C)(C)[C@@H]2C(=O)O", "Potency": "inactive"}
{"smiles": "Nc1ccc(C(=O)O)c(O)c1", "Potency": "inactive"}
